The values that follow come from PubChem BioAssay.
Further: test concentration not given here.

The first experiment is described as follows: JC-1 mitochondrial signal, unstimulated myeloma cells – cell-based, JC-1 fluorescence, RPMI8226, 24 h, 100 nL compound, profiling panel (AID 1169). Particulars: JC-1 mitochondrial potential fluorescence, higher = more signal.
`C=CCOC(=O)[C@H]1[C@@H]2C(=O)O[C@@H](c3ccccc3)[C@@H](c3ccccc3)N2[C@@H](c2ccc(OCCOC(=O)[C@@H]3C[C@@H]4C(=O)N[C@@H](CCCCNC(C)=O)C(=O)N4[C@@H]3c3ccc(O)cc3)cc2)[C@]12C(=O)Nc1ccc(I)cc12`: the z-score is -0.744.

Take `O=c1n(-c2ccccc2)c(=O)n2n1CC(COc1ccccc1)=C([C@H](O)CCc1ccccc1)[C@@H]2CO`: the z-score was found to be 0.0482.

On to `CN(C)C(=O)[C@]1(CCS(=O)(=O)c2ccccc2)N=C(c2ccc(OCCCO)cc2)O[C@@H]1c1ccccc1N=[N+]=[N-]`, for which the z-score is -1.18.

Compound `COC(=O)[C@@]1(Cc2ccccc2)[C@@H]2C(=CC(=O)[C@H]2CC(=O)C(=O)N(C)C)CN1C(=O)c1ccccc1` registered a z-score of -0.791.

Compound `CCOC(=O)C[C@H]1[C@H](OC(=O)Cc2ccc3c(c2)OCO3)[C@@H](NC(=O)Cc2ccc(OC)cc2)c2cc(OCCCO)ccc2N1C(=O)c1ccc2ccccc2n1` displayed a z-score of 0.628.

Regarding `CC1CC/C=C\[C@H]2OC34C=CCN(C(C)C)C(=O)[C@H]3N(CCCCCCO)C(=O)[C@@H]4C2C(=O)O1` (stereo partly drawn), the z-score was -0.426.

Another experiment can be described thus: JC-1 mitochondrial signal, unstimulated MM1S myeloma – cell-based, JC-1 fluorescence, 24 h, 100 nL compound, profiling panel (AID 1170). As to conditions: MM1S mitochondrial potential, higher = more signal.
The compound `CCCCCCc1nc(C2CC2)cc2c1[Si](C(C)C)(C(C)C)OC2` registered a z-score of -0.00829.

Turning to `COc1ccc([Si](C)(C)[C@H]2[C@H](CCO)O[C@@]3(C(=O)N(Cc4cccc(N5C(=O)COc6ccccc65)c4)c4ccccc43)[C@@H]2C)cc1`, the z-score is -1.5.

`C=C(/C(=C/C[C@H](OC(=O)c1ccncc1)c1ccc(CO)o1)c1cc(C(=O)OC)ccc1OC)C(C)C` returned a z-score of -0.251.

`COC(=O)[C@@]1(Cc2ccccc2N=[N+]=[N-])N=C(c2ccc(OCCCO)cc2)O[C@H]1c1ccccc1N=[N+]=[N-]` gave a z-score of -2.92.

The compound `O=C1O[C@H](c2ccccc2)[C@H](c2ccccc2)N2[C@H]1[C@@H](C(=O)Nc1nc3ccccc3s1)[C@]1(C(=O)Nc3ccccc31)[C@H]2c1ccc(OCCO)cc1` yielded a z-score of -1.83.

In the case of `C=CCC(OC(C)=O)[C@@H]1[C@@H](N(Cc2cc3ccccc3o2)C(=O)c2ccc(C)cc2)c2cc(OCCCO)ccc2N1C(=O)Cc1ccc(OC)cc1` (stereo partly drawn), the z-score was found to be 0.449.

Regarding `C[C@@H]1ON(c2ccc(C(=O)OC(C)(C)C)cc2)[C@H](c2ccc(O)cc2)[C@H]1C(=O)N1C(=O)OC[C@H]1Cc1ccccc1`, the z-score was -2.81.

With `C=CCNC(=O)[C@H]1[C@@H]2C(=O)O[C@@H](c3ccccc3)[C@@H](c3ccccc3)N2[C@@H](c2ccc(O)cc2)[C@]12C(=O)Nc1ccc(C#CC3(O)CCCCCC3)cc12`, the z-score is -0.291.

Compound `CCCC[C@@H]1C[C@H]1[C@@H](NC(=O)Cc1ccccc1)c1ccc(-c2ccccc2)cc1` showed a z-score of -1.71.

`C=C(COC)/C(=C/C[C@H](OC(=O)c1ccncc1)c1ccccc1OCCO)c1cnc2ccccc2c1` gave a z-score of -0.0279.

`[N-]=[N+]=Nc1ccccc1[C@@H]1OC(c2ccc(OCCCO)cc2)=N[C@]1(Cc1ccccc1)C(=O)NCC(O)CO` (stereo partly drawn) showed a z-score of -0.318.

`CC(C)N1CC=CC23O[C@@H]4C=CCOC(=O)[C@@H]4[C@H]2C(=O)N(CCCO)[C@@H]3C1=O` (stereo partly drawn): the z-score is -1.5.

Turning to `CC(c1ccccc1)C(O)C1C=CC2C(=O)N(c3ccccc3)C(=O)C2N1Nc1ccc([N+](=O)[O-])cc1` (stereo not drawn), the z-score was -1.44.

`CC(C)C(CO)N1C(=O)[C@@H]2C3C(=O)OCCC/C=C\[C@H]3OC23C=CCN(C(C)(C)C)C(=O)[C@@H]13` (stereo partly drawn) returned a z-score of -0.351.

As to `COCCCNC(=O)[C@@]1(Cc2ccccc2N=[N+]=[N-])N=C(c2ccc(OCCCO)cc2)O[C@H]1c1ccccc1`, the z-score was -0.34.

In turn, `CN1C(=O)C2C=CC(C(O)c3ccc(F)cc3)N(Nc3ccccc3)C2C1=O` (stereo not drawn) came in with a z-score of 0.431.

Turning to `COCCOC(=O)N1C(=O)[C@@]2(c3cc(C#CC4=CCCCC4)ccc31)[C@H](c1ccc(OCCO)cc1)N1[C@H](c3ccccc3)[C@H](c3ccccc3)OC(=O)[C@H]1[C@@H]2C(=O)NC[C@H](O)c1ccccc1`, the z-score is -0.964.

For the compound `COC(=O)C1=CC(CCCO)=CC(C2CC2)N(C)C=C1C(=O)OC` (stereo not drawn), the z-score is -1.27.

As to `O=C(NCC(F)(F)F)[C@@H]1c2ccccc2C(=O)N(Cc2ccc(OC(F)(F)F)cc2)[C@H]1c1ccc(CO)cc1`, the z-score is -0.54.

In turn, `COc1cccc(/C=C/C=O)c1` displayed a z-score of -0.253.

Consider `COC(=O)C(CC#Cc1ccc2c(c1)[C@]1(C(=O)N2)[C@H](c2ccccc2OCCO)N2[C@H](c3ccccc3)[C@H](c3ccccc3)OC(=O)[C@H]2[C@@H]1C(=O)NC[C@H](O)c1ccccc1)C(=O)OC`, for which the z-score is -2.27.

`CC(C)OC(=O)C=C1C[C@@H](c2ccc(C(F)(F)F)cc2)O[C@@H](c2ccc(C(F)(F)F)cc2)O1` gave a z-score of -1.02.
